Results reported in PubChem BioAssay AID624136 (Broad Institute, 2012).
Hit rate of the full screen: of about 17,000 compounds, about 75 (0.4%) were called active.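 How the source made its calls: active means compounds whose four printed spots each glow above background more than chance allows, each with a p-value under 7%; inactive means the rest.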 Many of the other results were omitted from the sample, so actives are more common in it than they were.

These compounds were tested on mutant tumor protein p53 (GST-tagged), Homo sapiens (assay: small molecules binding GST-tagged mutant p53 – biochemical, small molecule microarray, anti-GST fluorescence, primary screen (AID 624136)).

SMILES	outcome
C[C@@H]1CN([C@H](C)CO)C(=O)c2cccc(NC(=O)Nc3ccc(F)cc3)c2O[C@@H]1CN(C)Cc1ccc(C(F)(F)F)cc1	inactive
O=C(NCc1cccnc1)c1cnn2c(C(F)F)cc(-c3ccccc3)nc12	inactive
CNC[C@H]1OCCCC[C@@H](C)Oc2ccc(NC(=O)c3ccncc3)cc2C(=O)N([C@H](C)CO)C[C@H]1C	inactive
Cn1nnc2cc(C(=O)N(CCO)c3ccccc3)ccc21	inactive
C[C@@H]1CN([C@@H](C)CO)C(=O)Cc2cc(NC(=O)Cc3cn(C)c4ccccc34)ccc2O[C@H]1CN(C)Cc1ccc(C(=O)O)cc1	inactive
Cc1noc(C)c1S(=O)(=O)Nc1cccc2c1O[C@H](CN(C)Cc1ccc(C(F)(F)F)cc1)[C@H](C)CN([C@@H](C)CO)C2=O	inactive
CC(=O)Nc1ccccc1-c1cn(CC(=O)N2CCOCC2)nn1	inactive
CCCN(C)C[C@@H]1OCCCC[C@H](C)Oc2ccc(NS(=O)(=O)c3ccc(C)cc3)cc2C(=O)N([C@H](C)CO)C[C@@H]1C	inactive
Cc1noc(C)c1NC(=O)Nc1ccc2c(c1)C(=O)N([C@@H](C)CO)C[C@H](C)[C@@H](CN(C)C)O2	inactive
C[C@@H]1CN([C@@H](C)CO)C(=O)c2cc(N(C)C)ccc2O[C@@H](C)CCCCO[C@@H]1CN(C)C(=O)CCC(F)(F)F	inactive
CC(C)NC(=O)Nc1ccc2c(c1)C(=O)N([C@H](C)CO)C[C@H](C)[C@@H](CN(C)C(=O)CCCN(C)C)OCCCC[C@@H](C)O2	inactive
Cc1noc(C)c1S(=O)(=O)Nc1ccc2c(c1)CC(=O)N([C@@H](C)CO)C[C@H](C)[C@H](CN(C)C(=O)Nc1ccccc1)O2	inactive
CC(C)NC(=O)N(C)C[C@@H]1OCCCC[C@@H](C)Oc2ccc(NC(=O)CCCN(C)C)cc2C(=O)N([C@@H](C)CO)C[C@@H]1C	inactive
COc1ccc(S(=O)(=O)Nc2ccc3c(c2)C(=O)N([C@@H](C)CO)C[C@@H](C)[C@H](CN(C)S(=O)(=O)c2cccs2)O3)cc1	inactive
COc1ccc(NC(=O)N(C)C[C@H]2Oc3ccc(NS(=O)(=O)c4ccc(C)cc4)cc3C(=O)N([C@@H](C)CO)C[C@H]2C)cc1	inactive
COc1ccc(C(=O)CCC(=O)Nc2cccnc2)c(OC)c1	inactive
C[C@H](CO)N1C[C@H](C)[C@H](CN(C)S(=O)(=O)c2cccs2)OCCCC[C@H](C)Oc2ccc(NC(=O)CCCN(C)C)cc2C1=O	inactive
CCOC(=O)c1c(CN2CCOCC2)nc2c3ccccc3ccn12	inactive
CS(=O)(=O)N(CC(=O)Nc1ccc(F)c(F)c1)c1ccccc1F	inactive
COC(=O)c1ccccc1NC(=O)Cc1coc2cc(C)cc(C)c12	inactive
COc1ccc(-c2nnc(SCC(=O)Nc3c(C)n[nH]c3C)n2-c2ccccc2)cc1OC	inactive
C[C@H]1CN([C@@H](C)CO)C(=O)Cc2cc(NC(=O)c3ccncc3)ccc2O[C@@H]1CN(C)C(=O)Nc1ccccc1	inactive
C[C@@H]1CCCCO[C@H](CN(C)Cc2ccc3c(c2)OCO3)[C@@H](C)CN([C@H](C)CO)C(=O)c2cc(N(C)C)ccc2O1	inactive

SMILES	outcome
O=C1N(CCS(=O)(=O)c2ccccc2)Cc2ccccc2[C@H]2OC(c3ccc(OCCCO)cc3)=N[C@@]12CCS(=O)(=O)c1ccccc1	inactive
C[C@H](CO)N1C[C@H](C)[C@H](CN(C)C(=O)Nc2ccc(F)cc2)Oc2ccc(NC(=O)Cc3cn(C)c4ccccc34)cc2CC1=O	inactive
C[C@H](CO)N1C[C@H](C)[C@H](CN(C)S(=O)(=O)c2ccc(Cl)cc2)Oc2c(NS(C)(=O)=O)cccc2C1=O	inactive
C[C@@H]1CN([C@@H](C)CO)C(=O)c2cc(NC(=O)Cc3ccccc3)ccc2O[C@H]1CN(C)CC1CC1	inactive
C[C@H]1CN([C@@H](C)CO)C(=O)c2cc(NC(=O)NC3CCCCC3)ccc2O[C@@H]1CN(C)C(=O)Nc1cccc2ccccc12	inactive
COc1ccccc1-c1nnc(SCC(=O)Nc2ccccc2)o1	inactive
C[C@@H]1CN([C@H](C)CO)C(=O)c2cc(NS(=O)(=O)c3ccccc3)ccc2O[C@@H](C)CCCCO[C@H]1CN(C)C(=O)C1CCCCC1	inactive
Cc1ccc(S(=O)(=O)N(C)CC(=O)Nc2ccc(C#N)cc2)cc1	inactive
C[C@H]1CN([C@@H](C)CO)C(=O)c2cccc(NC(=O)Nc3cccc4ccccc34)c2O[C@@H]1CN(C)C(=O)NC1CCCCC1	inactive
C[C@H](CO)N1C[C@H](C)[C@H](CN(C)S(=O)(=O)c2cccs2)Oc2c(NS(=O)(=O)c3ccc(Cl)cc3)cccc2C1=O	inactive
O=C(C1=C[C@H](c2csc3ccccc23)C[C@H](OCc2ccc(CO)cc2)O1)N1CCCCC1	inactive
C[C@@H]1CN([C@H](C)CO)C(=O)Cc2cc(NC(=O)Nc3ccc(F)cc3)ccc2O[C@@H]1CN(C)Cc1ccc2c(c1)OCO2	inactive
C[C@@H]1CN([C@@H](C)CO)C(=O)Cc2cc(NS(=O)(=O)c3ccc(Cl)cc3)ccc2O[C@H]1CN(C)CC1CCCCC1	inactive
CNC[C@@H]1Oc2ncc(-c3ccc(F)cc3)cc2C(=O)N([C@H](C)CO)C[C@@H]1C	inactive
CCNc1nc(NCC)nc(OCC#N)n1	inactive
CO[C@@H]1[C@@H](OC(N)=O)[C@@H](O)C(Oc2ccc3c(O)c(NC(=O)c4ccc(O)c(CC=C(C)C)c4)c(=O)oc3c2C)OC1(C)C (stereo not given in full)	inactive
COc1ccc2ncnc(NCc3ccc4c(c3)OCO4)c2c1	inactive
COc1ccc(S(=O)(=O)Nc2ccc3c(c2)CC(=O)N([C@H](C)CO)C[C@H](C)[C@H](CN(C)Cc2ccc(C(F)(F)F)cc2)O3)cc1	inactive
C[C@H]1CN([C@@H](C)CO)C(=O)Cc2cc(NC(=O)NC3CCCCC3)ccc2O[C@H]1CN(C)S(=O)(=O)c1cccs1	inactive
COc1ccc(CN(C)C[C@H]2Oc3c(NC(=O)c4cnccn4)cccc3C(=O)N([C@H](C)CO)C[C@@H]2C)cc1	inactive
COc1cc(CCC(=O)O)oc(=O)c1	inactive
C[C@H](CO)N1C[C@H](C)[C@@H](CN(C)C(=O)Nc2ccc3c(c2)OCO3)Oc2ccc(NS(=O)(=O)c3ccc(Cl)cc3)cc2C1=O	inactive
